# Source: PubChem
# Rows were chosen to be rich in hits. Some 5.9% of all compounds tested hit in one or more screens of this group.
# S2 tox: viability counter-screen for ATXN expression inhibitors | S2 cells (HEK-293 line with an ATXN2-luciferase reporter) viability, CellTiter-Fluor protease fluorescence, 24 h | Potency, µM (highest dose often 56.7 µM), actives largely listed as cytotoxic | hit rate 0.49% among 400,000 | AID 651635; note: nearly all actives have a fitted effect of over 40% in size
# KB-V1 cytotox: kills drug-selected multidrug resistant KB-V1 cells; Potency, µM (top dose mostly 46.1 µM), hits mostly cytotoxic; AID 1347076; KB-V1 MDR cells viability, CellTiter-Glo, 72 h; hit rate 3.4% among 400,000; note: nearly all actives have a fitted effect of over 60% in size
#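 Drug-selected KB-V1 cells, grown in DMEM lacking phenol red with 10% FBS, receive compound titrations; after three days at 37 degrees C, surviving cell ATP is quantified by CellTiter-Glo luminescence and responses normalized and curve-fitted.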
# KB-3-1 cytotox: KB-3-1 parental cell cytotoxicity; KB-3-1 viability, CellTiter-Glo ATP luminescence, 72 h; Potency, µM (series often up to 46.1 µM), hits mostly cytotoxic; hit rate 1.4% among 400,000; note: nearly all actives have a fitted effect of over 60% in size
#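 Cytotoxicity in the drug-sensitive parental line KB-3-1 was scored as loss of CellTiter-Glo luminescence following 72 h incubation with compound. Values come from curve fitting of normalized concentration-response data.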
# ATXN2 expr inh: inhibitors of ATXN2 expression | Potency, µM (titrated, usually from 57 µM), actives largely listed as inhibitors | AID 1745845 | HEK-293 ATXN2-luciferase reporter, luminescence, 24 h | hit rate 0.72% among 360,000; note: nearly all actives have a fitted effect of over 55% in size
#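 ATXN2-luciferase reporter cells (luciferase flanked by upstream and downstream ATXN2 gene portions) were treated 24 h at 37 °C with compounds at up to 57 uM. SteadyGlo luminescence gave expression; GF-AFC fluorescence gave viability.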
# HepG2 viability: kills HepG2 cells in TGF-b inhibitor counter-screen; Potency, µM (highest dose often 46.1 µM), actives largely listed as cytotoxic; hit rate 0.76% among 410,000; HepG2 CAGA-GFP viability, ATP luminescence, 18 h; AID 588856
#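 HepG2 CAGA-GFP cells (1000/well, DMEM with 1% FBS) received compound, then TGF-beta at 500 pg/mL final, and were incubated 18 hours at 37 degrees C. Viability was read by CellTiter-Glo luminescence. Media-only wells were set as complete cell-killing and DMSO as no toxicity.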
# TGFb inhibitor: inhibitors of TGF-b signaling; HepG2 CAGA-GFP TGF-b/SMAD3 reporter, GFP fluorescence, 18 h; TGF-beta stimulated, 500 pg/mL final; Potency, µM (doses to about 46.1 µM), actives largely listed as inhibitors; hit rate 1.2% among 410,000; note: nearly all actives have a fitted effect of over 65% in size
#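 Cell-based qHTS in HEPG2 carrying a CAGA-GFP Smad reporter; compounds added before 500 pg/mL final TGF-beta, 18 h incubation at 37 degrees C, GFP fluorescence quantified per cell by imaging cytometry.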
# Hits are given with their value; i = inactive; ? = inconclusive; nt = not tested or not shown. Calls come from the whole dose curve; as a rule, active = well fitted curve in the direction sought with a large enough effect; inconclusive = small, poorly fitted or top-dose-only effect, or another doubt; inactive = no such curve, though single readings can be large; an effect the other way counts as inactive or inconclusive.
SMILES,S2 tox,KB-V1 cytotox,KB-3-1 cytotox,ATXN2 expr inh,HepG2 viability,TGFb inhibitor
Cc1ccc(-c2c(C)n3c4c(=O)n(C)c(=O)n(C)c4nc3n2CCO)cc1,?,i,2.06µM,i,i,i
CCOc1cc(-c2c(C#N)c(=O)[nH]c3c2c(C)nn3-c2ccc(F)cc2)ccc1O,i,?,?,i,i,?
COC1=C(C)C(=O)C2=C(C1=O)C(CO)N1C(C#N)C3CC4C(C1C2N1CCOC41)N3C (stereo unspecified),?,0.58µM,?,?,i,7.1µM
OC(c1ccccc1)(c1ccccc1)C1CCNCC1,i,i,i,i,i,i
O=C(O)CNC(=O)c1c(O)c2ccccc2n(Cc2ccccc2)c1=O,nt,nt,nt,i,nt,nt
Cc1ccccc1C1CC(=O)Nc2ccc3ccccc3c21 (stereo unspecified),?,?,?,i,i,13µM
CCOC(=O)c1c(C)n(Cc2ccccc2)c2ccc(OCC(O)CNC(C)(C)C)cc12 (stereo unspecified),nt,i,i,14.1µM,17.8µM,?
Cc1cccc(Cc2cnc[nH]2)c1C,i,nt,nt,i,nt,nt
C=CC[C@@H](CC(=O)N(CCO)Cc1ccccc1)C(=O)NC[C@@H](OC(=O)[C@@H](CC=C)CC(=O)OC(C)(C)C)c1ccccc1,20µM,i,i,?,i,i
ClCCN1CCCC1,i,nt,nt,i,nt,nt
O=C1NCN(c2ccccc2)C12CCN(C(c1ccccc1OC(F)(F)F)c1nnnn1-c1ccc3c(c1)OCCO3)CC2 (stereo unspecified),22µM,i,?,i,i,?
c1ccc(N2CCNCC2)cc1,i,nt,nt,i,nt,nt
COC(=O)C1=C(c2ccc(OCc3ccccc3)cc2)C[C@@H]2CC[C@H]1N2C(=O)NC1CCN(Cc2ccccc2)CC1,11.2µM,i,?,12.6µM,i,?
Fc1ccc(C[n+]2c(-c3ccccc3)cc(-c3ccccc3)cc2-c2ccccc2)cc1,?,i,16.4µM,?,i,?
Cc1ccc(Cl)cc1N1CCN(C(=O)c2cn(CC(C)C)c(=O)c3c2c2ccccc2n3C)CC1,?,i,i,?,i,i
COc1ccc(C[C@H]2c3cc(OC)c(OC)cc3CCN2C)cc1OC,i,nt,nt,nt,nt,nt
CCC1(O)C(=O)OCc2c1cc1n(c2=O)Cc2cc3cc(O)ccc3nc2-1 (stereo unspecified),nt,?,?,i,i,?
O=C1NCN(c2ccccc2)C12CCN(C(c1ccccc1OC(F)(F)F)c1nnnn1C1CCCC1)CC2 (stereo unspecified),?,?,?,i,i,i
COC(=O)c1c(C)n(Cc2ccccc2)c2ccc(O)cc12,i,i,i,i,i,i
Cc1cccc(CN2CCCC(C(=O)c3cccc(OC(C)C)c3)C2)n1 (stereo unspecified),31.6µM,i,i,nt,i,?
CN1CCN(P(=O)(c2ccccc2)c2nc3ccccc3s2)CC1 (stereo unspecified),i,?,i,i,i,i
CCCOc1ccc(N2C(=O)CC(N3CCC(O)(c4cccc(C(F)(F)F)c4)CC3)C2=O)cc1 (stereo unspecified),?,i,i,i,i,i
COc1ccc(CCN(C)Cc2c(F)cccc2F)cc1OC,i,12µM,i,i,i,i
CN1Cc2cccnc2N(C)Cc2cc(Cl)ccc21,?,16µM,?,?,i,?
N#Cc1ccc(NC(=O)CN2CCN(C(=O)c3cccs3)CC2)cc1Cl,i,?,i,i,i,i
SMILES,S2 tox,KB-V1 cytotox,KB-3-1 cytotox,ATXN2 expr inh,HepG2 viability,TGFb inhibitor
C[C@@H](N)[C@@H](O)c1ccccc1,i,nt,nt,i,nt,nt
Cc1nn(C)cc1/C=C1/CC2C3CC=C4CC(O)CCC4(C)C3CCC2(C)C1=O (stereo unspecified),i,18.4µM,i,i,i,i
NCC(=O)c1ccc2ccccc2c1,nt,i,i,nt,i,i
C[C@@H]1CN([C@@H](C)CO)C(=O)c2c(c3ccccc3n2C)-c2ccccc2CO[C@H]1CN(C)S(=O)(=O)c1ccc(C(F)(F)F)cc1,i,i,i,i,i,?
c1ccc2c(c1)[IH]c1ccccc1-2,?,?,?,7.9µM,i,4.5µM
CCOC(=O)c1c(C)n(Cc2ccccc2)c2ccc(O)cc12,i,10.3µM,i,i,i,17.8µM
C[CH2][Hg][S]c1ccccc1C(=O)O,4.47µM,20.6µM,5.17µM,6.31µM,2.51µM,4.47µM
COc1ccc(C(c2nnnn2Cc2ccccc2)N2CCC3(CC2)C(=O)NCN3c2ccccc2)cc1 (stereo unspecified),?,?,?,i,i,11µM
O=C(CCN1CCN(CCO)CC1)N1c2ccccc2Sc2ccc(C(F)(F)F)cc21,i,i,i,i,i,i
CC(=O)NCCc1c[nH]c2ccccc12,i,i,i,i,i,i
CC[C@@]1(O)C(=O)OCc2c1cc1n(c2=O)Cc2cc3c(NC(=O)CN)cccc3nc2-1,nt,i,i,0.336µM,i,?
CCC(C)NC(=O)CCC(=O)OC1O[C@H]2OC3(C)CC[C@H]4[C@H](C)CCC(C1C)C24OO3 (stereo partly specified),?,i,5.17µM,i,i,i
OC(Cn1c2ccccc2c2ccccc21)C[n+]1cccc2ccccc21 (stereo unspecified),22µM,i,?,?,i,?
COc1ccc(NC(=O)c2c(C)nn(Cc3ccccc3Cl)c2Cl)cc1Cl,?,i,i,i,i,i
Cc1nc2cc(F)ccc2n1C1CCN(Cc2nnnn2CCc2ccccc2)CC1,i,11.6µM,i,i,i,i
CCCNC(=O)C(Cc1ccc(C(F)(F)P(=O)(OCC)OCC)cc1)NC(=O)c1ccc(C#N)cc1 (stereo unspecified),i,i,i,i,i,i
C[C@]12CCC3C(CCC4=C/C(=N/OCC(=O)NC(CCC(=O)O)C(=O)O)CC[C@@]43C)C1CCC2O (stereo partly specified),i,?,i,i,i,i
Cc1ccc(-n2nc(C)c3c2NC(=O)CSC3c2ccc(O)cc2)cc1Cl (stereo unspecified),?,i,23.1µM,i,i,i
